In PubChem BioAssay AID588335 (The Scripps Research Institute Molecular Screening Center, 2011):
In all, about 360,000 compounds went through this assay and about 4,500 (1.2%) were called active. This is one part of a sample in which actives are shown more often than they occur. No stated cut-off is given here; in the data, active means inhibition above about 30%; inactive means the rest.

Experiment: inhibition of GDH and TPI enzymes – biochemical, absorbance, full deck, artefact control for M. tuberculosis FBA inhibitor project, primary screen (AID 588335);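 further: 0% = DMSO wells and 100% = wells lacking the enzyme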
Conditions: GDH-TPI coupled enzyme counterscreen, NADH absorbance; at 4.8 µM; hits give high values

Question: With COCCN1C(=O)C(=O)/C(=C(/O)c2ccc(S(=O)(=O)N3CCOCC3)cc2)C1c1ccc(O)c(OC)c1 (stereo not given) as the compound, how does the inhibition read?
Answer: 5.9% (inactive)

Question: With COc1ccc(C(=O)CSc2n[nH]c(N)n2)cc1 as the compound, how does the inhibition read?
Answer: 4% (inactive)

Question: For Cc1cc(Br)ccc1NC(=S)NC1CCCC1, which inhibition is on record?
Answer: 13.7% (inactive)

Question: Which inhibition does the source give for COc1cc(OC)cc(C(=O)N[C@H](C(=O)Nc2nc3ccccc3[nH]2)C(C)C)c1 here?
Answer: 12.4% (inactive)

Question: With CC1(C)CC(=O)C=C(NCc2ccncc2)C1 as the compound, how does the inhibition read?
Answer: 0.7% (inactive)

Question: Which inhibition does the source give for COC(=O)CSc1nnc(NC(=O)CCc2ccccc2)s1 here?
Answer: 3.45% (inactive)

Question: With CC1(C)CC(N2CCN(C(c3ccccc3)c3ccccc3)CC2)=CC(=[N+]2CCCCC2)C1 as the compound, how does the inhibition read?
Answer: 42% (active)

Question: For COc1ccc(CCn2c(NCCCN3CCOCC3)nc3c2c(=O)[nH]c(=O)n3C)cc1, which inhibition is on record?
Answer: 2.26% (inactive)

Question: Which inhibition does the source give for CN1CCN(CCNC(=O)Nc2ccccc2[N+](=O)[O-])CC1 here?
Answer: 1.97% (inactive)

Question: For Cc1cc[n+](-c2[nH]c(=O)sc2/C=N/NC(=O)c2ccccc2[O-])cc1C, which inhibition is on record?
Answer: 30.5% (inactive)

Question: With COCCNC(=S)N/N=C/c1c(C)[nH]c2ccccc12 as the compound, how does the inhibition read?
Answer: 31% (active)

Question: With CC1(C)CC(=O)C/C(=N\NC(=O)c2cccs2)C1 as the compound, how does the inhibition read?
Answer: 17.8% (inactive)

Question: With COc1ccc(-c2cc(=O)oc3cc(OCC(=O)N[C@@H](Cc4c[nH]c5ccccc45)C(=O)O)ccc23)cc1 as the compound, how does the inhibition read?
Answer: 32.4% (active)

Question: For CCOC(=O)c1c(C)n(C)c2ccc(OC)c(NS(=O)(=O)CC)c12, which inhibition is on record?
Answer: 2.65% (inactive)

Question: Which inhibition does the source give for Cc1ccccc1OCCOc1ccc([N+](=O)[O-])cc1/C=N/n1cnnc1 here?
Answer: 3.11% (inactive)

Question: Which inhibition does the source give for COc1ccc(CCNC(=O)COC(=O)c2ccc[nH]c2=O)cc1 here?
Answer: 7.19% (inactive)

Question: With CCC(C)C1(C2CCCC2)NC(=O)NC1=O (stereo not given) as the compound, how does the inhibition read?
Answer: 0.88% (inactive)

Question: With O=C(O)c1ccc2c(=O)n3c(nc2c1)/C(=C/c1ccc(Cl)c([N+](=O)[O-])c1)CC3 as the compound, how does the inhibition read?
Answer: -3.69% (inactive)

Question: For CCOC(=O)c1cc(C)nc(S(C)(=O)=O)c1C#N, which inhibition is on record?
Answer: -4.82% (inactive)

Question: For COc1c(O)cc2oc(-c3ccc(O)c(O)c3)cc(=O)c2c1O, which inhibition is on record?
Answer: 22% (inactive)

Question: With CC(Oc1cc2oc(=O)c3c(c2cc1Cl)CCCC3)C(=O)NCc1ccncc1 (stereo not given) as the compound, how does the inhibition read?
Answer: 30.8% (active)

Question: With Cc1ccc(S(=O)(=O)NCc2cn3ccsc3n2)c(C)c1 as the compound, how does the inhibition read?
Answer: 7.83% (inactive)

Question: With CCc1nnc(NC(=O)CCC(=O)N2CCN(c3cc(C)ccc3C)CC2)s1 as the compound, how does the inhibition read?
Answer: -2.21% (inactive)

Question: Which inhibition does the source give for CN(C)c1ccc(Nc2c3c4c(cccc4n(C)c2=O)C(=O)c2ccccc2-3)cc1 here?
Answer: 5.68% (inactive)

Question: With CNC(=S)N/N=C/c1cn(Cc2ccc(C)cc2)c2ccccc12 as the compound, how does the inhibition read?
Answer: 37% (active)

Question: With COc1ccc([C@H]2CC(=O)C=C(c3ccc(C)cc3)C2)cc1 as the compound, how does the inhibition read?
Answer: 13.4% (inactive)

Question: Which inhibition does the source give for CC(=O)N1CCc2cc(Br)cc(S(=O)(=O)CCC(=O)Nc3c(C)n(C)n(-c4ccccc4)c3=O)c21 here?
Answer: 0% (inactive)

Question: With CC(=O)N1C(C)c2ccccc2C(C)(C)CC12CCCCC2 (stereo not given) as the compound, how does the inhibition read?
Answer: 4.51% (inactive)

Question: Which inhibition does the source give for Cc1nc2ccc(S(=O)(=O)N(C)CC(=O)NC(C)c3ccccc3)cc2s1 (stereo not given) here?
Answer: 14.8% (inactive)

Question: With COc1ccc(S(=O)(=O)N2CCCC2CNC(=O)C(=O)NC2CC2)cc1 (stereo not given) as the compound, how does the inhibition read?
Answer: -18% (inactive)

Question: Which inhibition does the source give for Cc1cc(=O)oc(C)c1C(=O)NCc1ccc(F)cc1 here?
Answer: 16.2% (inactive)

Question: For CN(C)CCn1c(=S)[nH]c2ccc(Cl)cc2c1=O, which inhibition is on record?
Answer: 32.9% (active)

Question: For Cc1ccc(C)c(-n2ccnc2SCC(N)=O)c1, which inhibition is on record?
Answer: -8.54% (inactive)

Question: With N#CCCCn1c(O)c(N=NC(=O)C(O)c2ccccc2)c2ccccc21 (stereo not given) as the compound, how does the inhibition read?
Answer: 42% (active)

Question: With O=C(NCc1ccccc1Cl)C1CCC(CNc2c(N3CCCCC3)c(=O)c2=O)CC1 (stereo not given) as the compound, how does the inhibition read?
Answer: 4.69% (inactive)

Question: Which inhibition does the source give for COc1ccc(N2CCN(CCNC(=O)c3nnc(Cc4c(F)cccc4Cl)o3)CC2)cc1 here?
Answer: 5.33% (inactive)

Question: With CCn1c(=O)c2cc(C(=O)Nc3cccc(C(C)=O)c3)sc2c2ccccc21 as the compound, how does the inhibition read?
Answer: -0.68% (inactive)

Question: With COC(=O)c1sc2[nH]c(=S)n(N)c(=O)c2c1C as the compound, how does the inhibition read?
Answer: 31.6% (active)

Question: With Cc1cccc(C)c1-n1c(C)cc(/C=C2\C(=O)NN(c3ccccc3)C2=O)c1C as the compound, how does the inhibition read?
Answer: 33% (active)

Question: With NC1=NOC(=O)C1C1CCCCC1 (stereo not given) as the compound, how does the inhibition read?
Answer: -5.11% (inactive)

Question: With CC(=O)N1C(=O)C2(Nc3ccccc3N2)c2ccccc21 as the compound, how does the inhibition read?
Answer: 34.1% (active)

Question: For CC(C)Cn1cc(-c2cncc3nccn23)cn1, which inhibition is on record?
Answer: 4% (inactive)

Question: Which inhibition does the source give for Cc1ccc(C(=O)N/C(=C\c2cn(C)c3ccccc23)C(=O)N2CCN(C)CC2)cc1 here?
Answer: 18.5% (inactive)

Question: With Cc1nc2ccccc2c(C)c1C(=O)c1ccc(F)cc1 as the compound, how does the inhibition read?
Answer: -2.59% (inactive)

Question: Which inhibition does the source give for O=C(N/N=C/c1c(O)n(C2CC2)c(=S)[nH]c1=O)c1ccccc1 here?
Answer: 25.8% (inactive)

Question: With Oc1c(Br)cc(/C=N/NC(=S)NCC2CCCO2)cc1Br (stereo not given) as the compound, how does the inhibition read?
Answer: 37.8% (active)

Question: Which inhibition does the source give for CCOc1ccc2[nH]c(C(=O)N/N=C/c3cccc(OC)c3OC)cc2c1 here?
Answer: 42.1% (active)

Question: Which inhibition does the source give for Cc1[nH]c(=O)c(C(=O)/C=C/c2ccccc2)c2c1CCCC2 here?
Answer: 12.9% (inactive)

Question: Which inhibition does the source give for COc1ccc(CCNC(=S)N2CCN(S(=O)(=O)c3ccc(F)cc3)CC2)cc1 here?
Answer: 1.03% (inactive)

Question: Which inhibition does the source give for COc1ccc(/C=C(\NC(=O)c2ccccc2)C(=O)NCCN2CCOCC2)cc1OC here?
Answer: 14.8% (inactive)

Question: For COc1ccccc1C(C)NC(=O)Cc1ccsc1 (stereo not given), which inhibition is on record?
Answer: 6.79% (inactive)

Question: For COc1ccccc1C(=O)Nc1ccnn1C1CCN(C(=O)C(C)(C)C)CC1, which inhibition is on record?
Answer: 2.52% (inactive)

Question: Which inhibition does the source give for CCOC(=O)c1ccc(N/C(=N/S(=O)(=O)c2ccccc2)c2ccccc2)cc1 here?
Answer: 10.9% (inactive)

Question: With COc1ccc(/C=C2\SC(=O)N(CCC(=O)NC3CCS(=O)(=O)C3)C2=O)cc1 (stereo not given) as the compound, how does the inhibition read?
Answer: 41% (active)

Question: Which inhibition does the source give for Cc1cc(NC(=O)CN2C(=O)NC(C)(CCc3ccccc3)C2=O)no1 (stereo not given) here?
Answer: -0.61% (inactive)

Question: For COc1ccccc1CNC(=O)COn1nnc2ccc(S(=O)(=O)N3CCOCC3)cc21, which inhibition is on record?
Answer: -5.57% (inactive)

Question: For O=C(CSc1nnc(-c2cccnc2)n1Cc1ccco1)c1ccc(Cl)c(Cl)c1, which inhibition is on record?
Answer: -5.03% (inactive)

Question: Which inhibition does the source give for COc1ccc(-c2nonc2NC(=O)c2oc3ccc(F)cc3c2C)cc1OC here?
Answer: -4.27% (inactive)

Question: Which inhibition does the source give for COc1ccc(NC(=O)CCCOc2ccc(C(C)=O)cc2)cc1S(=O)(=O)N1CCCCC1 here?
Answer: 7.56% (inactive)

Question: With COC(=O)c1cc(NC(=O)CC2C(=O)NCCN2C(=O)c2ccc(F)cc2)cc(C(=O)OC)c1 (stereo not given) as the compound, how does the inhibition read?
Answer: 3.86% (inactive)
